Here are results for 35 compounds from ChEMBL document CHEMBL3433997, “St. Jude Leishmania screening dataset” (2016).

What all share (assay type): functional
In experiment [1] the target is Solute carrier family 2, facilitated glucose transporter member 1 (Homo sapiens) (UniProt P11166). Put plainly: ST_JUDE_LEISH: Cytotoxicity at 2uM final concentration against transgenic Leishmania Mexicana promastigotes LmGLUT1 that are glucose transport deficient and complemented with the human glucose transporter GLUT1. Activity is measured by DNA content using SYBR green in vitro.
Solute carrier family 2, facilitated glucose transporter member 1 (Homo sapiens), sequence (P11166 whole entry): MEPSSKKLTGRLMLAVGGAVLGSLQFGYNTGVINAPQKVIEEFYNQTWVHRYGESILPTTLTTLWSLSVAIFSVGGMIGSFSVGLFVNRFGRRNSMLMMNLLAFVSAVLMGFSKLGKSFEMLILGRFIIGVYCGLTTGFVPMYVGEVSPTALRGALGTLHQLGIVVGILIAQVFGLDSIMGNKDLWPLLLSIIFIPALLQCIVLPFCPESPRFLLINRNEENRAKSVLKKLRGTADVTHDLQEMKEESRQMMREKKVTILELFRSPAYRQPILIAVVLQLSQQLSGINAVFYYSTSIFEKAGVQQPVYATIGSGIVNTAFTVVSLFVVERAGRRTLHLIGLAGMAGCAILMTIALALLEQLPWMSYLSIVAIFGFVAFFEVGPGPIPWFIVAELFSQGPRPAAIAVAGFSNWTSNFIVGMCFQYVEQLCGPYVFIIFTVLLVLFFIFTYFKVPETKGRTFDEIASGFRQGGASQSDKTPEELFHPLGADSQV

Experiment [2] has as its target Hexose transporter 1 (Plasmodium falciparum) (UniProt O97467). In words: ST_JUDE_LEISH: Cytotoxicity at 2uM final concentration against transgenic Leishmania Mexicana promastigotes LmPfHT that are glucose transport deficient and complemented with the Plasmodium falciparum hexose transporter. Activity is measured by DNA content using SYBR green in vitro.
For experiment [3], the target named is Glucose transporter (Leishmania mexicana) (UniProt O61059). In words: ST_JUDE_LEISH: Cytotoxicity at 2uM final concentration against transgenic Leishmania Mexicana promastigotes LmGT2 that are glucose transport deficient and complemented with the L. Mexicana glucose transporter 2. Activity is measured by DNA content using SYBR green in vitro.

Structures are written as SMILES.

For orientation: inhibition means the relative decrease from the control value, in per cent. `CNC(=O)c1ccccc1Nc1nc(Nc2ccc(C(=O)O)cc2)ncc1Cl`: the inhibition in experiment [1] is -1.75%; in experiment [2], 1.77%; in experiment [3], 1.39%.

Turning to `CN(C)Cc1ccc2nc(-c3cccc(Cc4cc(Cl)ccc4OCc4ccc(Cl)cc4F)n3)[nH]c2c1`, the inhibition in experiment [1] is -0.36%; in experiment [2], -0.21%; in experiment [3], -1.22%.

Regarding `COc1ccc(-c2ccc(NC(=O)c3cccc(C#N)c3)cc2)cc1CN1CCCN(C)CC1`, the inhibition was 4.08% in experiment [1], 2.42% in experiment [2] and -0.48% in experiment [3].

With `CC1(C)NC(N)=NC(=N)N1OCOc1cc(Cl)c(Cl)cc1Cl`, the values for the inhibition in experiment [1], in experiment [2] and in experiment [3] were -2.15%, 0.84% and 6.16%, respectively.

As for `CS(=O)(=O)c1cccc(-c2cnc3[nH]cc(-c4ccc(C(=O)O)cc4)c3c2)c1`, the inhibition in experiment [1] is 1.01%; in experiment [2], -0.81%; in experiment [3], 1.75%.

As to `CC(C)C[C@H](NC(=O)c1ccc(OCCN2CCOCC2)cc1)C(=O)N[C@H](/C=N/NC(=O)c1ccccc1)CCc1ccccc1`, the inhibition in experiment [1] was found to be 3.15%; in experiment [2], 5.83%; in experiment [3], 2.03%.

With `CCOC(=O)c1ccc(NC(=O)N[C@@H](Cc2ccccc2)C(=O)NC2CCN(Cc3ccc(O)cc3)C2)cc1` (stereo not given in full), the inhibition in experiment [1] is -1.09%; in experiment [2], 1.43%; in experiment [3], -7.4%.

For `O=C(Cc1c[nH]cn1)Nc1cccc(-c2cccc(-c3nc4cc(C(F)(F)F)ccc4[nH]3)c2)c1`, the inhibition came to 9.44% in experiment [1], 12.1% in experiment [2] and 10.4% in experiment [3].

Regarding `Cc1ccc(-c2ccc3c(c2)C=C(C(=O)NCC2CCN(CC4CCN(C(=O)/C=C/c5ccc(Cl)c(Cl)c5)CC4)CC2)CCC3)cc1`, the results for the inhibition in experiment [1], in experiment [2] and in experiment [3] were 1.1%, 0.59% and -0.85%, respectively.

As for `O=C(Nc1ccc2c(c1)CCC2)N[C@H]1CCN(CCCCCNC(=O)C2CC2c2ccc(Cl)c(Cl)c2)C1` (stereo not given in full), the inhibition was -0.7% in experiment [1], 0.43% in experiment [2] and -0.01% in experiment [3].

With `CC(=O)Nc1nc(C(=O)Nc2cccc(-c3ccc(-c4nc5cccc(C)c5[nH]4)s3)c2)cs1`, the results for the inhibition in experiment [1], in experiment [2] and in experiment [3] were 6.86%, 11.9% and 8.32%, respectively.

On to `NC(=O)c1cc2nc(Nc3ccc(F)cc3)nc(Nc3ccc(S(N)(=O)=O)cc3)c2[nH]1`, for which the inhibition in experiment [1] is 1.3%; in experiment [2] it was 0.26%; in experiment [3] it was 0.35%.

Take `Oc1ccc(CCNc2nc(NCCOc3ccccc3-c3ccccc3)nc(N3CCNCC3)n2)cc1`: the inhibition is 1.26% in experiment [1], 0.85% in experiment [2] and 1.75% in experiment [3].

As to `Cc1cnc(Nc2cccnc2)nc1Nc1ccccc1C(=O)NC(C)C`, the inhibition in experiment [1] was found to be 1.01%; in experiment [2], 1.12%; in experiment [3], 2.25%.

Regarding `COC(=O)c1cccc(CNCc2cccc(-c3cccc(-c4nc5ccccc5[nH]4)c3)c2)c1`, the inhibition in experiment [1] was determined as 1.94%; in experiment [2], 3.05%; in experiment [3] it was 2.93%.

Take `N#Cc1ccc(C(=O)Nc2ccc(-c3cccc(CN4CCCC4)c3)cc2)cc1`: the inhibition in experiment [1] is 4.22%; in experiment [2], 1.49%; in experiment [3], -0.82%.

On to `Nc1cc2c(C3CCN(CC4CCN(C(=O)/C=C/c5ccc(Cl)c(Cl)c5)CC4)CC3)c[nH]c2cn1`, for which the inhibition in experiment [1] was 1.83%; in experiment [2] it was 0.67%; in experiment [3], -0.09%.

As for `CC(CN1CCN(C)CC1)C(=O)Nc1ccc(-c2cccc(-c3nc4ccccc4[nH]3)c2)cc1` (stereo not given), the inhibition in experiment [1] was 2.41%; in experiment [2] it was 1.7%; in experiment [3], -0.2%.

On to `O=C(CSc1nc2ccccc2c(=O)n1C1CC1)Nc1cc(C(F)(F)F)ccc1Cl`, for which the inhibition was -0.03% in experiment [1], -2.91% in experiment [2] and 2.43% in experiment [3].

Turning to `N#Cc1ccc(N[C@@H](CC2CCCCC2)C(=O)NCc2cc(Cl)cc(Cl)c2)c2ccccc12`, the inhibition was 2.42% in experiment [1], 5.09% in experiment [2] and 4.82% in experiment [3].

Regarding `CN1CCN(c2ccnc3ccc(NC(=O)Cc4ccc(OCc5ccccc5)cc4)cc23)CC1`, the inhibition in experiment [1] worked out at 7.43%; in experiment [2], 7.76%; in experiment [3], 8.79%.

On to `O=C(c1ccccc1)N(Cc1ccccc1-c1ccc(CNCCc2ccccc2)cc1)C1CCN(Cc2ccccc2)CC1`, for which the values for the inhibition in experiment [1], in experiment [2] and in experiment [3] were 12.2%, 10.8% and 14.7%, respectively.

Consider `O=C(Nc1ccc(-c2nc3ccccc3[nH]2)cc1)c1ccc(Cl)c([N+](=O)[O-])c1`, for which the inhibition was 1.55% in experiment [1], 1.9% in experiment [2] and 1.41% in experiment [3].

In the case of `CCN(CC)Cc1cc(NC(=O)c2ccccc2O)ccc1Oc1ccc(Cl)cc1`, the inhibition in experiment [1] is 2.02%; in experiment [2], 0.32%; in experiment [3], 1.46%.

As to `c1cc(-c2ccc(CNCCc3ccncc3)cc2)cc(-c2nc3ccccc3[nH]2)c1`, the inhibition in experiment [1] worked out at 1.85%; in experiment [2] it was 0.82%; in experiment [3] it was 3.55%.

On to `CCCn1c(Sc2ccc(C#N)c([N+](=O)[O-])c2)nnc1-c1ccc(Cl)cc1`, for which the values for the inhibition in experiment [1], in experiment [2] and in experiment [3] were 2.12%, 3.28% and 2.23%, respectively.

Consider `c1csc(-c2nc(NCC3CCCO3)ncc2-c2ccsc2)n1` (stereo not given), for which the inhibition is 1.71% in experiment [1], 2.71% in experiment [2] and 3.35% in experiment [3].

With `COc1ccc(OC)c2c1CCN(CCN1CCC(C(=O)Nc3ccc(C(=O)Nc4ccc(Cl)cc4)cc3)CC1)C2`, the figures for the inhibition in experiment [1], in experiment [2] and in experiment [3] were 1.55%, 0.47% and 0.22%, respectively.

As to `COCCNCc1cccc(-c2ccc3c(Nc4ccc(Oc5ccccc5)cc4)ccnc3c2)c1`, the inhibition in experiment [1] is -0.07%; in experiment [2] it was 1.17%; in experiment [3], -0.14%.

On to `COc1cc(Nc2nccc(N3CCC(NS(=O)(=O)c4ccc(NC(C)=O)cc4)CC3)n2)cc(OC)c1OC`, for which the inhibition in experiment [1] is -1.13%; in experiment [2], -0.44%; in experiment [3], -0.12%.

For the compound `Cc1cc(NC2CCCC2)nc(Nc2ccccc2F)n1`, the inhibition was 11.8% in experiment [1], 4.74% in experiment [2] and 2.95% in experiment [3].

For the compound `COc1cc2nc(NCCc3ccccc3)nc(NCc3nccs3)c2cc1OC`, the figures for the inhibition in experiment [1], in experiment [2] and in experiment [3] were 1.89%, 2.47% and 0.04%, respectively.

As for `COc1c(C2CCN(CCCCNC(=O)c3ccc(-c4ccc(C(F)(F)F)cc4)c(C(=O)OC(C)C)c3)CC2)ccc2c1CCCC2`, the inhibition is 1.36% in experiment [1], 1.79% in experiment [2] and 0.91% in experiment [3].

For `CCOc1ccc(C=CC(=O)Nc2ccc3nc(N4CCOCC4)cc(C)c3c2)cc1OC`, the inhibition in experiment [1] stood at 10.1%; in experiment [2], 9.63%; in experiment [3], 4.75%.

In the case of `COc1ccc(CCCN2C(=O)C(c3ccccc3)(c3ccccc3)N=C2N)cc1`, the inhibition was -1.19% in experiment [1], -0.94% in experiment [2] and -1.7% in experiment [3].
